PKM2 act = increases activity of human pyruvate kinase M2; Potency, µM (doses to about 57.5 µM), without a hit: at the highest dose activation, hits mostly activators; 260,000 tested, 0.34% active; purified PKM2, Kinase-Glo ATP luminescence, activation; response scale: 0% is enzyme alone, no compound; note: % is set by controls: 0 for no effect and ±100 for the full control effect; nearly all actives have a fitted effect of over 55% in size
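Kinase-Glo luminescence reports ATP generated from ADP (0.1 mM) and PEP (0.5 mM) by purified hPK-M2 after 1 h at room temperature, pH 7.2 imidazole buffer; intermediate enzyme activity allows detecting inhibitors and activators.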
Tb PGK inh = blocks T. brucei phosphoglycerate kinase. PGK/GAPDH coupled, Kinase-Glo luminescence, 60 min. Potency, µM (top dose mostly 57.5 µM), for inactives: top-dose activity change, negative = inhibition, most hits filed as inhibitors. 380,000 tested, 0.043% active. P07378. AID 602233; note: % is set by controls: 0 for no effect and ±100 for the full control effect; nearly all actives have a fitted effect of over 60% in size
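Recombinant glycosomal PGK reaction used 1,3-bisphosphoglycerate generated in-well by GAPDH (100nM final) in 100mM TEA pH 7.6, 5mM MgCl2, 0.01% Tween-20. After 60 minutes at room temperature, ATP was read by Kinase-Glo Plus luminescence end-point.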
Tb PFK block = T. brucei PFK enzyme inhibition | 330,000 tested, 0.17% active | AID 485367 | Potency, µM (top dose mostly 57.5 µM), without a hit: top-dose activity, negative = inhibition, actives largely listed as inhibitors | T. brucei PFK, ADP-Glo luminescence;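 note: 0% = uninhibited 1x PFK enzyme wells and -100% = no-enzyme wells; nearly all actives have a fitted effect of over 60% in size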
Target sequence (O15648 whole entry, looked up): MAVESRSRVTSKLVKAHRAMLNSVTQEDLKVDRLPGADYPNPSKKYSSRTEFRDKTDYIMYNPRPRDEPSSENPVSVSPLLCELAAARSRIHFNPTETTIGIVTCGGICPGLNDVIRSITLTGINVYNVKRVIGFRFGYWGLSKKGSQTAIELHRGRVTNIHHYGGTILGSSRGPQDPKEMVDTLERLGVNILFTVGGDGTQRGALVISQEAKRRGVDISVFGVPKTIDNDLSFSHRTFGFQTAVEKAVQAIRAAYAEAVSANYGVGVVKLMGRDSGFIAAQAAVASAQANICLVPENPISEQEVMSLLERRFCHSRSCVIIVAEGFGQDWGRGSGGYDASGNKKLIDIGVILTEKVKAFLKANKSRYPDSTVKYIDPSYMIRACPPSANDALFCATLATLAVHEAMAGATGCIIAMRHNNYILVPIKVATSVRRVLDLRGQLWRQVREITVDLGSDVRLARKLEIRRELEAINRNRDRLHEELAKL
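1.25 nM PFK with 0.5 mM F6P and 0.1 mM ATP in 0.1 M TEA pH 8.0, 5 mM MgCl2, incubated 45 min at room temperature; ADP measured by ADP-Glo luminescence; compounds titrated up to 57 uM.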
Rango release inh = prevents RanGTP from dissociating the Rango-importin beta complex | 340,000 tested, 0.071% active | Biochemical FRET Rango-importin beta, RanGTP-induced dissociation | Potency, µM (titrated, usually from 46.1 µM), for the others: at the highest dose activity change, negative = inhibition; calls by dose curve; note: % of control where 0% means no effect; nearly all actives have a fitted effect of over 45% in size
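Rango/importin beta premix (0.1/0.25 uM final), PBS + 1 mM DTT + 0.02% Tween-20 + 0.1% BSA; cpd 5 min RT; FRET pre-read; + RanGTP-RCC1 (0.6 uM Ran, 2 mM GTP, 0.2 uM RCC1); 45 min RT; FRET post-read, ex 430, em 486/530 nm.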
Rango complex inh = inhibitors of Rango-importin beta complex formation; Q14974; Rango CFP/YFP FRET sensor + importin beta, 45 min; Potency, µM (titrated, usually from 92.2 µM), for the others: at the highest dose inhibition of complex formation; 340,000 tested, 0.031% active; AID 540263; calls by dose curve;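 note: 0% = DMSO wells and 100% = buffer wells lacking importin beta; nearly all actives have a fitted effect of over 15% in size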
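FRET biosensor Rango (snurportin 1 IBB between N-terminal EYFP and C-terminal Cerulean), 50 nM in PBS/1 mM DTT/0.02% Tween-20/0.1% BSA, preincubated 5 min RT with compound; 0.125 microM importin beta added, 45 min RT, CFP/YFP FRET ratio read.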
ELG1 repair inh = ELG1-dependent DNA repair inhibition; 330,000 tested, 2.3% active; HEK293T ELG1-luciferase reporter, luminescence, 16 h; DNA damage induced by 5-fluorouridine; Potency, µM (doses to about 46.1 µM), for the others: at the top dose activity change, negative = inhibition, actives largely listed as inhibitors; note: % is set by controls: 0 for no effect and ±100 for the full control effect; nearly all actives have a fitted effect of over 55% in size
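Reporter activity after DNA damage by 5-fluorouridine is monitored. Compound-treated cells incubate 16 hr at 37 °C, then ONE-Glo is added for 30 min before luminescence reading.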
ELG1 FLuc counter = luciferase inhibition in cell-free luciferin readout for ELG1 hits | shares compounds with ELG1 repair inh | cell-free firefly luciferase luminescence counter-screen, ViewLux | Potency, µM (highest dose often 46.1 µM), without a hit: at the highest dose activity change, negative = inhibition, hits mostly inhibitors | 350 tested, 3% active | AID 624247; note: % is set by controls: 0 for no effect and ±100 for the full control effect
ELG1-Luc inh = confirmation of human ELG1-dependent DNA repair inhibitors; HEK293T ELG1-luciferase levels, luminescence; cells co-treated with 5-fluorouridine; 670 tested, 68% active; AID 624248; shares compounds with ELG1 repair inh; Potency, µM (doses to about 46.1 µM), without a hit: at the top dose activity change, negative = inhibition, usual class: inhibitors; note: % is set by controls: 0 for no effect and ±100 for the full control effect; nearly all actives have a fitted effect of over 55% in size
ELG1-Luc MMS = MMS-stimulated human ELG1 repair inhibition, confirmed | shares compounds with ELG1 repair inh | 670 tested, 53% active | Potency, µM (series often up to 46.1 µM), inactives show at the highest dose activity change, negative = inhibition, most hits filed as inhibitors | HEK293T luciferase-tagged ELG1 level, MMS stimulated | AID 624249; note: % is set by controls: 0 for no effect and ±100 for the full control effect; nearly all actives have a fitted effect of over 60% in size
ELG1 5FU viab = confirmation of ELG1 repair inhibitors: viability with 5FU | shares compounds with ELG1 repair inh | cell viability with 5-FU, ELG1-dependent repair | Potency, µM (series often up to 46.1 µM), without a hit: at the top dose activity change, negative = viability loss, usual class: cytotoxic | 670 tested, under 10 active | AID 624250;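 note: ELG1-luc HEK293T cells cotreated with 5-fluorouridine at 10 µM final; viability measured 16 h after compound addition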
ELG1 MMS viab = confirmation of ELG1 repair inhibitors: viability with MMS. Potency, µM (doses to about 46.1 µM), inactives show at the highest dose activity change, negative = viability loss, hits mostly cytotoxic. 670 tested, 33% active. Cell viability with MMS, ELG1-dependent DNA repair. shares compounds with ELG1 repair inh;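 note: ELG1-luc HEK293T cells co-treated with 10 µM MMS; viability read 16 h after compound addition; % is set by controls: 0 for no effect and ±100 for the full control effect; nearly all actives have a fitted effect of over 60% in size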
Cell viab unstim = unstimulated viability counter-screen for ELG1 repair hits; AID 624252; Potency, µM (series often up to 45.9 µM), without a hit: at the top dose activity change, negative = loss of viability, usual class: cytotoxic; cell viability counter-screen, unstimulated, luminescence; shares compounds with ELG1 repair inh; 900 tested, 8% active;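 note: compound exposure lasted 16 hours before reading; % is set by controls: 0 for no effect and ±100 for the full control effect; nearly all actives have a fitted effect of over 55% in size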
FLuc enzyme = counter-screen for ELG1 repair inhibitors: firefly luciferase inhibition | shares compounds with ELG1 repair inh | purified firefly luciferase, luminescence counter-screen | Potency, µM (highest dose often 57.5 µM), for inactives: at the highest dose activity, negative = inhibition, usual class: inhibitors | 350 tested, 10% active | AID 624253; note: % is set by controls: 0 for no effect and ±100 for the full control effect
* = called active by the depositor; i = inactive; ? = inconclusive; · = not tested or not shown; [ ] = dose if it differs, or a comment. Hits are enriched below; roughly 2.4% of the tested compounds scored in any of these assays. Unless noted, calls come from the whole dose curve; as a rule, active = well fitted curve in the direction sought with a large enough effect; inconclusive = small, poorly fitted or top-dose-only effect, or another doubt; inactive = no such curve, though single readings can be large; an effect the other way counts as inactive or inconclusive. Potency is the fitted concentration of half-maximal effect.

SMILES	PKM2 act	Tb PGK inh	Tb PFK block	Rango release inh	Rango complex inh	ELG1 repair inh	ELG1-Luc inh	ELG1-Luc MMS	ELG1 5FU viab	ELG1 MMS viab	Cell viab unstim	others
O=C(CSc1ncnc2sccc12)N1CCCCC1	·	3%	1%	-8%	0%	?	·	·	·	·	-5%
O=C(Nc1nnc(-c2ccccc2Cl)o1)c1ccc(S(=O)(=O)N2CCCCCC2)cc1	-4%	-9%	1%	5%	6%	1µM*	?	?	-1%	-10%	?	ELG1 FLuc counter=9%;FLuc enzyme=-3%
COc1ccc2cc(C(=O)C3CCCN(C(=O)c4cncs4)C3)ccc2c1 (stereo not drawn)	-5%	-7%	-2%	24%	3%	-1%	·	·	·	·	·
O=[N+]([O-])c1ccc2ncnc(N3CCN(Cc4ccc5c(c4)OCO5)CC3)c2c1	0%	-1%	0%	-2%	1%	2.1µM*	5µM*	13µM*	-11%	25µM*	?
COc1ccc(CCNc2ncnc3sccc23)cc1OC	·	i	2%	-10%	?	0.29µM*	?	0.28µM*	0%	0.4µM*	?	ELG1 FLuc counter=12%;FLuc enzyme=-10%
O=C(C[C@H]1C/C=C\CC[C@H](Cc2ccc(F)cc2)C(=O)OC[C@H]2CCCN2C1=O)N[C@@H](CO)Cc1ccccc1	·	-7%	9%	-1%	0%	-11%	·	·	·	·	·
COc1ccc(CNC(=O)CCS(=O)(=O)c2ccc3c(c2)NC(=O)CS3)cc1	2%	-3%	3%	0%	3%	-2%	·	·	·	·	·
COc1cc(C(=O)OC2CSCC2NC(=O)c2ccccc2)cc(OC)c1OC (stereo not drawn)	-1%	·	0%	1%	2%	4.1µM*	10µM*	1%	?	?	?
O=C(CCN1C(=O)c2cccc3cccc(c23)C1=O)N1CCOCC1	-15%	-3%	-3%	-27%	-2%	?	·	·	·	·	·
COc1ccc(C2=NN(C(=O)COc3ncnc4ccccc34)C(c3ccco3)C2)cc1 (stereo not drawn)	11%	-2%	0%	-8%	1%	4.1µM*	?	-2%	?	9%	8%
CCOC(=O)c1cnc(-n2nc(C)cc2C)nc1Nc1ccc(O)cc1	-1%	i	4%	2%	0%	4.1µM*	3.5µM*	2.5µM*	-3%	2.8µM*	?
CN(C)S(=O)(=O)c1ccc(NC(=S)NC(=O)C2CCC2)cc1	0%	3%	-13%	29%	0%	-7%	·	·	·	·	·
CCc1cccc(NC(=O)C2CCCN(c3ncnc4c3nc3n4CCCCC3)C2)c1 (stereo not drawn)	·	13%	-4%	8%	2%	18µM*	14µM*	22µM*	1%	-6%	?	ELG1 FLuc counter=-8%;FLuc enzyme=-6%
CCc1nc(SCC(=O)N2CCc3cc(OC)c(OC)cc3C2)c(C#N)cc1C	·	2%	·	-1%	-6%	·	·	·	·	·	·
COc1ccc(C(=O)C2CCN(C(=O)Nc3ccccc3C)CC2)cc1	-4%	4%	-7%	-6%	1%	-3%	·	·	·	·	·
COc1cc2cc(CN(Cc3cccnc3)C(=O)Nc3ccccc3F)c(=O)[nH]c2cc1OC	-2%	0%	-6%	3%	-1%	5.8µM*	10µM*	1%	?	-1%	-8%	ELG1 FLuc counter=-5%;FLuc enzyme=-14%
Clc1ccc(Nc2ncnc3ccc(Br)cc23)cc1	22%	·	0%	-5%	4%	?	·	·	·	·	·
CC[C@H](C)[C@H]1CNC(=S)N1CC1CCN(CCC23CC4CC(CC(C4)C2)C3)CC1	·	-4%	·	-13%	0%	·	·	·	·	·	·
Cc1ccc(Cn2c(SCC(=O)NCc3ccccc3)nc3ccsc3c2=O)cc1	·	-11%	·	·	·	·	·	·	·	·	·

Assay outcomes deposited in PubChem by National Center for Advancing Translational Sciences (NCATS).
